From ChEMBL document CHEMBL2218924, “A broad activity screen in support of a chemogenomic map for kinase signalling research and drug discovery” (Biochem J, 2013)

Target: Tyrosine-protein kinase HCK (Homo sapiens) (UniProt P08631)
Details: at 1 µM

Tyrosine-protein kinase HCK (Homo sapiens), sequence (P08631 2-526 limits assumed): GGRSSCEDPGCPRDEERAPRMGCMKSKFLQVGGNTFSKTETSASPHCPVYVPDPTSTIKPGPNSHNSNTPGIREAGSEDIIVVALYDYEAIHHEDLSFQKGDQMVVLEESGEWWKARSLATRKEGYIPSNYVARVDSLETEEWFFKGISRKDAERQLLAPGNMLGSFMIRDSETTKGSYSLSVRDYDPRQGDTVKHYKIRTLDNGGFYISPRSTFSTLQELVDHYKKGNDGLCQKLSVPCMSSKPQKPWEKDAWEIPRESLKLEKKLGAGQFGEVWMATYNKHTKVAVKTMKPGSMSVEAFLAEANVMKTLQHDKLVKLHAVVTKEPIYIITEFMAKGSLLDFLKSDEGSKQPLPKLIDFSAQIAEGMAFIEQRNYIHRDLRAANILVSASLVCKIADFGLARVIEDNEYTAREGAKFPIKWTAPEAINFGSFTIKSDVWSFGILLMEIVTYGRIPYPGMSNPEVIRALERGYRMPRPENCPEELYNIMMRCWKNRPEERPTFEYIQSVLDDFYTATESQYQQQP

Compound | residual activity [%]
COc1ccc2c(c1)c(C1=C(c3c[nH]c4ccccc34)C(=O)NC1=O)cn2CCCN(C)C | 98
COc1cc2nccc(Oc3ccc(NC(=S)NC(=O)c4ccccc4C)cc3)c2cc1OC | 11
CC(C)(C)n1nc(Cc2cccc3ccccc23)c2c(N)ncnc21 | 43
Nc1ncnc2c1cnn2-c1ccccc1 | 96
O=C1NC(=O)c2c1c1c3ccccc3[nH]c1n1cncc21 | 38
CCCCc1c(-c2ccc(OC)cc2)[nH]c2nccnc12 | 75
COc1cc2c(cc1OC)-c1n[nH]c(Nc3cccc(F)c3)c1C2 | 19
Nc1ncnc2c1c(-c1ccc(Oc3ccccc3)cc1)cn2C1CCCC1 | 1
O=c1cc(N2CCOCC2)oc2c1ccc1ccccc12 | 101
CCCC(=O)Oc1ccc2[nH]c(C(=O)c3cc4ccccc4[nH]3)cc2c1 | 98
CCN(CC)CCNC(=O)c1c(C)[nH]c(/C=C2\C(=O)Nc3ccc(Cl)cc32)c1C | 9
O=C(c1cc2cc(O)ccc2[nH]1)c1cc2cc(O)ccc2[nH]1 | 8
CN(C)S(=O)(=O)c1ccc2c(c1)/C(=C/c1cc3c([nH]1)CCCC3)C(=O)N2 | 73
O=C(CCCc1ccc(-c2ccccc2F)cc1)Nc1ccc(O)cc1 | 106
NC(=O)Nc1sc(-c2ccc(F)cc2)cc1C(N)=O | 37
Cc1cc(C)c(/C=C2\C(=O)Nc3ccccc32)[nH]1 | 63
O=C(O)/C=C/c1cc(Br)c(Br)c(Br)c1Br | 107
CCCCc1c(-c2ccc(O)cc2)[nH]c2nccnc12 | 63
O=C1Nc2ccc(Cl)cc2/C1=C/c1cc(Cl)c(O)c(Cl)c1 | 86
CC(C)[C@H](CO)Nc1nc(Nc2cc(N)cc(Cl)c2)c2ncn(C(C)C)c2n1 | 50
O=C1C(Cl)=C(N2C(=O)CCC2=O)C(=O)c2ccccc21 | 91
Cn1c2ccccc2c2c3c(c4c5ccccc5n(CCC#N)c4c21)CNC3=O | 69
CC(C)c1nn(-c2c(Cl)cccc2Cl)c2nc(Cc3ccc(OCCO)cc3)[nH]c(=O)c12 | 98
Nc1nc(Nc2ccc(S(N)(=O)=O)cc2)nn1C(=O)c1c(F)cccc1F | 75

Target: Tyrosine-protein kinase HCK (Homo sapiens) (UniProt P08631)
Details: at 10 µM

Compound | residual activity [%]
COc1ccc2c(c1)c(C1=C(c3c[nH]c4ccccc34)C(=O)NC1=O)cn2CCCN(C)C | 72
COc1cc2nccc(Oc3ccc(NC(=S)NC(=O)c4ccccc4C)cc3)c2cc1OC | 3
Nc1ncnc2c1cnn2-c1ccccc1 | 85
O=C1NC(=O)c2c1c1c3ccccc3[nH]c1n1cncc21 | 35
CCCCc1c(-c2ccc(OC)cc2)[nH]c2nccnc12 | 81
COc1cc2c(cc1OC)-c1n[nH]c(Nc3cccc(F)c3)c1C2 | 2
Nc1ncnc2c1c(-c1ccc(Oc3ccccc3)cc1)cn2C1CCCC1 | -2
O=C1Nc2ccccc2/C1=C\c1c(Cl)[nH]c2ccccc12 | 87
O=c1cc(N2CCOCC2)oc2c1ccc1ccccc12 | 110
CCCC(=O)Oc1ccc2[nH]c(C(=O)c3cc4ccccc4[nH]3)cc2c1 | 94
CCN(CC)CCNC(=O)c1c(C)[nH]c(/C=C2\C(=O)Nc3ccc(Cl)cc32)c1C | 0
O=C(c1cc2cc(O)ccc2[nH]1)c1cc2cc(O)ccc2[nH]1 | 3
CN(C)S(=O)(=O)c1ccc2c(c1)/C(=C/c1cc3c([nH]1)CCCC3)C(=O)N2 | 74
O=C(CCCc1ccc(-c2ccccc2F)cc1)Nc1ccc(O)cc1 | 89
NC(=O)Nc1sc(-c2ccc(F)cc2)cc1C(N)=O | 7
Cc1cc(C)c(/C=C2\C(=O)Nc3ccccc32)[nH]1 | 40
O=C(c1ccccc1)c1ccc(N2CCOCC2)cc1O | 93
O=C(O)/C=C/c1cc(Br)c(Br)c(Br)c1Br | 106
CCCCc1c(-c2ccc(O)cc2)[nH]c2nccnc12 | 64
O=c1cc(N2CCNCC2)oc2c(-c3ccccc3)cccc12 | 95
O=C1Nc2ccc(Cl)cc2/C1=C/c1cc(Cl)c(O)c(Cl)c1 | 53
CC(C)[C@H](CO)Nc1nc(Nc2cc(N)cc(Cl)c2)c2ncn(C(C)C)c2n1 | 9
Cn1c2ccccc2c2c3c(c4c5ccccc5n(CCC#N)c4c21)CNC3=O | 58
CC(C)c1nn(-c2c(Cl)cccc2Cl)c2nc(Cc3ccc(OCCO)cc3)[nH]c(=O)c12 | 86
Nc1nc(Nc2ccc(S(N)(=O)=O)cc2)nn1C(=O)c1c(F)cccc1F | 21

Target: Insulin-like growth factor 1 receptor (Homo sapiens) (UniProt P08069)
Details: at 1 µM

Insulin-like growth factor 1 receptor (Homo sapiens), sequence (P08069 31-736 limits assumed): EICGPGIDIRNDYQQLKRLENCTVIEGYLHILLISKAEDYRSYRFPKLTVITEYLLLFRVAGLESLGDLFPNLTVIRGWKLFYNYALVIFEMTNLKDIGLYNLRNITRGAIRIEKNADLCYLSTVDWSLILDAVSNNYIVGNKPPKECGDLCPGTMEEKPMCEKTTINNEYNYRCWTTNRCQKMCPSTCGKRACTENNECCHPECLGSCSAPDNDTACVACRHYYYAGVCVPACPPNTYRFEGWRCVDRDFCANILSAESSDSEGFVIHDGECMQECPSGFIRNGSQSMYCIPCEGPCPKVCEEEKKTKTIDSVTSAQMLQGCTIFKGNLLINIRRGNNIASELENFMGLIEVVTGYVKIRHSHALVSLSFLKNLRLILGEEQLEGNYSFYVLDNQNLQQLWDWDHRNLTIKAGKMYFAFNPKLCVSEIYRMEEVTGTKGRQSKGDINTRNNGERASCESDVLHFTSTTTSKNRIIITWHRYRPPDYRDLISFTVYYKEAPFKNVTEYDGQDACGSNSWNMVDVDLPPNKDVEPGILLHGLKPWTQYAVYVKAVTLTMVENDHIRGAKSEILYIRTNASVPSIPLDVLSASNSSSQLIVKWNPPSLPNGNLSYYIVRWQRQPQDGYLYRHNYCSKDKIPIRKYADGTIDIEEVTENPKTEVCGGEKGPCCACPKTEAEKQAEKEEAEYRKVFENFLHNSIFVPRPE
Insulin-like growth factor 1 receptor (Homo sapiens), sequence (P08069 741-1367 limits assumed): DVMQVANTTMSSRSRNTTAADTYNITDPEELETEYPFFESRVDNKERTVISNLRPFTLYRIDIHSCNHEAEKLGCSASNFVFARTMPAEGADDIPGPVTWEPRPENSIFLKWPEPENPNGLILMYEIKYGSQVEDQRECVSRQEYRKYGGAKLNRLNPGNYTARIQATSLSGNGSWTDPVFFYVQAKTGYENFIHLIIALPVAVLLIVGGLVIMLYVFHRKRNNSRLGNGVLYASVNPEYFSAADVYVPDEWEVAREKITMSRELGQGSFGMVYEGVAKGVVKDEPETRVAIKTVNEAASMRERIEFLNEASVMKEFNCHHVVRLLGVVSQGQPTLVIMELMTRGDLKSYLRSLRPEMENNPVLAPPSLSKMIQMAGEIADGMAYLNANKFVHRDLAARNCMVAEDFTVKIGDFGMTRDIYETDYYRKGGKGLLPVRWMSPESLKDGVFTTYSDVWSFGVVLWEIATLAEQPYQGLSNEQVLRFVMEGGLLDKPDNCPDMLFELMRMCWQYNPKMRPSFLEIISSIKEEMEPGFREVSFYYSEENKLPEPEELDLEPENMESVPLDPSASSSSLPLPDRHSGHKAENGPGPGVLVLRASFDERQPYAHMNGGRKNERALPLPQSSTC

Compound | residual activity [%]
COc1ccc2c(c1)c(C1=C(c3c[nH]c4ccccc34)C(=O)NC1=O)cn2CCCN(C)C | 134
COc1cc2nccc(Oc3ccc(NC(=S)NC(=O)c4ccccc4C)cc3)c2cc1OC | 120
CC(C)(C)n1nc(Cc2cccc3ccccc23)c2c(N)ncnc21 | 142
O=C(NC(NC(=S)Nc1ccc(F)c([N+](=O)[O-])c1)C(Cl)(Cl)Cl)C(c1ccccc1)c1ccccc1 (stereo not drawn) | 76
Nc1ncnc2c1cnn2-c1ccccc1 | 140
O=C1NC(=O)C(c2c[nH]c3ccccc23)=C1c1c[nH]c2ccccc12 | 128
O=C1NC(=O)c2c1c1c3ccccc3[nH]c1n1cncc21 | 9
CCCCc1c(-c2ccc(OC)cc2)[nH]c2nccnc12 | 109
COc1cc2c(cc1OC)-c1n[nH]c(Nc3cccc(F)c3)c1C2 | 105
Nc1ncnc2c1c(-c1ccc(Oc3ccccc3)cc1)cn2C1CCCC1 | 127
CCCC(=O)Oc1ccc2[nH]c(C(=O)c3cc4ccccc4[nH]3)cc2c1 | 143
O=C1NC(=O)C(c2cn(CCCn3ccnc3)c3ccccc23)=C1Nc1ccccc1 | 140
CCN(CC)CCNC(=O)c1c(C)[nH]c(/C=C2\C(=O)Nc3ccc(Cl)cc32)c1C | 135
O=C(c1cc2cc(O)ccc2[nH]1)c1cc2cc(O)ccc2[nH]1 | 65
Oc1cccc(-c2nc(N3CCOCC3)c3oc4ncccc4c3n2)c1 | 131
O=C(CCCc1ccc(-c2ccccc2F)cc1)Nc1ccc(O)cc1 | 104
NC(=O)Nc1sc(-c2ccc(F)cc2)cc1C(N)=O | 82
O=C(c1ccccc1)c1ccc(N2CCOCC2)cc1O | 76
CCCCc1c(-c2ccc(O)cc2)[nH]c2nccnc12 | 131
O=C1Nc2ccc(Cl)cc2/C1=C/c1cc(Cl)c(O)c(Cl)c1 | 126
CC(C)[C@H](CO)Nc1nc(Nc2cc(N)cc(Cl)c2)c2ncn(C(C)C)c2n1 | 118
O=C1C(Cl)=C(N2C(=O)CCC2=O)C(=O)c2ccccc21 | 93
Cn1c2ccccc2c2c3c(c4c5ccccc5n(CCC#N)c4c21)CNC3=O | 145
CC(C)c1nn(-c2c(Cl)cccc2Cl)c2nc(Cc3ccc(OCCO)cc3)[nH]c(=O)c12 | 135
